Reference: PubChem BioAssay (EPA / NIEHS)
Records with an inconclusive call do not appear. The source made the active and inactive calls. The calls were made as follows, unless noted: active = hit-call score of the fitted dose curve at least 0.9, where 1 is the maximum; inactive = score below 0.9.

Experiments:
[1] = ATG_AP_2_CIS: Attagene CIS-FACTORIAL HepG2 Assay for human Activator Protein 2 (AP-2) (AID 2282932); conditions: HepG2 AP-2 cis-reporter, Attagene transcription factor profiling; actives raise or lower the signal
How it was run: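 HepG2, transient MRTU transfection, cis-regulated reporters; 24 h compound exposure; RNA isolated, RT-PCR, 6-FAM labelling, HpaI digest, CE fluorescence. DMSO = negative control/baseline, bidirectional fit.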

[2] = target: Retinoic acid receptor alpha (Homo sapiens) (UniProt P10276); assay: ATG_DR5_RAR_CIS: Attagene CIS-FACTORIAL HepG2 Assay for human Retinoic Acid Receptor Alpha (RARE), DR5 submotif (AID 2282934); conditions: HepG2 Attagene cis-factorial RARE DR5 reporter, mRNA; actives raise or lower the signal
Retinoic acid receptor alpha (Homo sapiens), sequence (P10276 whole entry, looked up): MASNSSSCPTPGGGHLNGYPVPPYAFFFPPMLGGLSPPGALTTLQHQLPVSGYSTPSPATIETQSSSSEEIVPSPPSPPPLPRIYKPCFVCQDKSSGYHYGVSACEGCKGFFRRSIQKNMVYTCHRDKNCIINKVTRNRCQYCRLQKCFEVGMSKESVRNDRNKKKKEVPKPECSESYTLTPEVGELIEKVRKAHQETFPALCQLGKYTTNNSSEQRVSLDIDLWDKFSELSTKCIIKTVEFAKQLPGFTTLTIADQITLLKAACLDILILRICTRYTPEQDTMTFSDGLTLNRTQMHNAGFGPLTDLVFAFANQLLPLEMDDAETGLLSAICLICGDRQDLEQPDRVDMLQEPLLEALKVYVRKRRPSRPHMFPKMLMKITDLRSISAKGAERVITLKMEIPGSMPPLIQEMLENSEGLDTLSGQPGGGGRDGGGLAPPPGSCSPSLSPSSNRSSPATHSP
How it was run: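 HepG2, transient cis-reporter transfection, 24 h exposure. mRNA readout: RT-PCR, FAM label, HpaI cut, capillary electrophoresis. DMSO baseline, gain/loss fitting.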

[3] = target: Hypoxia-inducible factor 1-alpha (Homo sapiens) (UniProt Q16665); assay: ATG_HIF1a_CIS: Attagene CIS-FACTORIAL HepG2 Assay for human Hypoxia Inducible Factor 1 (HIF1A) (AID 2282951); conditions: HepG2 Attagene cis-factorial HIF1a reporter transcription; actives raise or lower the signal
Hypoxia-inducible factor 1-alpha (Homo sapiens), sequence (Q16665 whole entry, looked up): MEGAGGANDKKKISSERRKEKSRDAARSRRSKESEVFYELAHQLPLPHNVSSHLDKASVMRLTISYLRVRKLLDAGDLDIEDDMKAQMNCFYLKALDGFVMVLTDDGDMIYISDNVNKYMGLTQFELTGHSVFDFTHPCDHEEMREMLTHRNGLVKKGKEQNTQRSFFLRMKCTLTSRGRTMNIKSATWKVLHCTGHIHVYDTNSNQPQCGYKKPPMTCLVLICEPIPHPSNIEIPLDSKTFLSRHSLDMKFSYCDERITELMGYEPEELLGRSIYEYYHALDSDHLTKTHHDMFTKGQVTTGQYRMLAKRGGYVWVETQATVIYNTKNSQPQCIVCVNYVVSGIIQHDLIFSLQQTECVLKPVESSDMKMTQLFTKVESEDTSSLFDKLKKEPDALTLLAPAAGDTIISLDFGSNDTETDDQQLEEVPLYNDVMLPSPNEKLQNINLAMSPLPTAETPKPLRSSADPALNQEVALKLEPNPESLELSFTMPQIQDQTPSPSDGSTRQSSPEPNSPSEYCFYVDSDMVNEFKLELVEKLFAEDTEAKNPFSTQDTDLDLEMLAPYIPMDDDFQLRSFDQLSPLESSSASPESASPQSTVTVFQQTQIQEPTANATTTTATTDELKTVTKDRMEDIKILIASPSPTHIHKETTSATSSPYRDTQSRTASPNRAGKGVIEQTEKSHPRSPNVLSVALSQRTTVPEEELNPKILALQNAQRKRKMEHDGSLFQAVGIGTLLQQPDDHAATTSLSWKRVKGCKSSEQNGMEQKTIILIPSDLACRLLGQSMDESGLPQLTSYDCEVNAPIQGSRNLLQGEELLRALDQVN
How it was run: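 Dosed 24 h, transfected HepG2 cells yielded total RNA whose reporter transcripts were RT-PCR-amplified and sized by capillary electrophoresis using fluorescent labelling; DMSO defined baseline, with gain and loss of signal both fitted.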

[4] = ATG_MRE_CIS: Attagene CIS-FACTORIAL HepG2 Assay for human Metal Responsive Element (MRE) (AID 2282954); conditions: HepG2 MRE cis-reporter transcription, Attagene multiplex; actives raise or lower the signal
How it was run: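 Transient MRTU transfection of HepG2 (FuGene 6); 24 h dosing; total RNA → oligo(dT) RT, PCR, 6-FAM primer extension, HpaI cut, CE. Bidirectional fit vs DMSO.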

[5] = ATG_PBREM_CIS: Attagene CIS-FACTORIAL HepG2 Assay for human Phenobarbital-responsive Enhancer Module (PBREM) (AID 2282955); conditions: HepG2 PBREM cis-reporter, Attagene multiplexed transcription; actives raise or lower the signal
How it was run: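 Transfected liver-derived HepG2 cells exposed 24 h; PBREM reporter transcript quantified via RT-PCR and capillary electrophoresis, with activity in either direction referenced to DMSO.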

[6] = ATG_RORE_CIS: Attagene CIS-FACTORIAL HepG2 Assay for human RAR-related Orphan Receptor Element (RORE) (AID 2282959); conditions: HepG2 Attagene cis-factorial RORE reporter, mRNA; actives raise or lower the signal
How it was run: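 Transiently transfected HepG2 reporter cells were treated 24 h. Reporter transcripts were detected by RT-PCR and capillary electrophoresis, with bidirectional fitting against DMSO.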

[7] = ATG_M_19_TRANS: Attagene TRANS-FACTORIAL HepG2 Assay for M19 Transcription Factor (Internal Marker) (AID 2282974; active = hit-call score of the fitted dose curve at least 0.9, where 1 is the maximum); conditions: HepG2 Attagene TRANS-FACTORIAL M19 internal marker reporter
How it was run: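 Using RT-PCR and capillary electrophoresis, reporter mRNA from transiently transfected human HepG2 cells was quantified following 24 h exposure; activity was fitted in the positive direction against DMSO.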

[8] = ATG_M_32_TRANS: Attagene TRANS-FACTORIAL HepG2 Assay for M32 Transcription Factor (Internal Marker) (AID 2282984; active = hit-call score of the fitted dose curve at least 0.9, where 1 is the maximum;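 also: transcript level of a background control reporter unit measured by RT-PCR and capillary electrophoresis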); conditions: HepG2 Attagene TRANS M32 internal marker reporter
How it was run: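 Measures reporter mRNA induction in human HepG2 liver cells after 24 h chemical treatment. Transcripts from transiently transfected GAL4-UAS reporter units are amplified, fluorescently labelled and sized by capillary electrophoresis; gain of signal relative to DMSO.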

[9] = ATG_NFI_CIS: Attagene CIS-FACTORIAL HepG2 Assay for human Nuclear Factor I (NFI) (AID 2282989); conditions: HepG2 cis-regulatory reporter, NFI response element transcription; actives raise or lower the signal
How it was run: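 Transient MRTU transfection of HepG2 → 24 h chemical dosing → total RNA, oligo(dT) RT → PCR, 6-FAM primer extension, HpaI cut → capillary electrophoresis. Endpoint fitted bidirectionally relative to DMSO.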

[10] = ATG_NF_kB_CIS: Attagene CIS-FACTORIAL HepG2 Assay for human Nuclear Factor Kappa B (NF-kB) (AID 2282991); conditions: HepG2 Attagene cis-factorial NF-kB reporter mRNA; actives raise or lower the signal
How it was run: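 Endpoint from a 52-component multiplexed HepG2 reporter panel: cis-regulated transcription units transiently transfected, 24 h dosing, reporter mRNA quantified by RT-PCR and capillary electrophoresis, scored as increase or decrease against DMSO.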

[11] = ATG_NRF2_ARE_CIS: Attagene CIS-FACTORIAL HepG2 Assay for human Nuclear Factor Erythroid 2 Related Factor 2 (NFR2) response to Antioxidant Response Elements (ARE) (AID 2282992); conditions: HepG2 Attagene ARE/NRF2 reporter, transcription factor activity; actives raise or lower the signal;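 as to AC50: reporter mRNA level measured by RT-PCR and capillary electrophoresis fluorescence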
How it was run: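 HepG2 cells transiently transfected with multiplexed cis-regulated reporter transcription units measure endogenous transcription factor activity. Reporter mRNA at 24 h is quantified by RT-PCR, fluorescent labelling and capillary electrophoresis, with bidirectional fitting relative to DMSO.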

[12] = target: human Retinoid X Receptor beta (RXRb), RXRB (gene 6257) (UniProt P28702); assay: ATG_RXRb_TRANS: Attagene TRANS-FACTORIAL HepG2 Assay for human Retinoid X Receptor beta (RXRb) (AID 2283013; active = hit-call score of the fitted dose curve at least 0.9, where 1 is the maximum)
human Retinoid X Receptor beta (RXRb), RXRB (gene 6257), sequence (P28702 whole entry, looked up, the tested form may be a part): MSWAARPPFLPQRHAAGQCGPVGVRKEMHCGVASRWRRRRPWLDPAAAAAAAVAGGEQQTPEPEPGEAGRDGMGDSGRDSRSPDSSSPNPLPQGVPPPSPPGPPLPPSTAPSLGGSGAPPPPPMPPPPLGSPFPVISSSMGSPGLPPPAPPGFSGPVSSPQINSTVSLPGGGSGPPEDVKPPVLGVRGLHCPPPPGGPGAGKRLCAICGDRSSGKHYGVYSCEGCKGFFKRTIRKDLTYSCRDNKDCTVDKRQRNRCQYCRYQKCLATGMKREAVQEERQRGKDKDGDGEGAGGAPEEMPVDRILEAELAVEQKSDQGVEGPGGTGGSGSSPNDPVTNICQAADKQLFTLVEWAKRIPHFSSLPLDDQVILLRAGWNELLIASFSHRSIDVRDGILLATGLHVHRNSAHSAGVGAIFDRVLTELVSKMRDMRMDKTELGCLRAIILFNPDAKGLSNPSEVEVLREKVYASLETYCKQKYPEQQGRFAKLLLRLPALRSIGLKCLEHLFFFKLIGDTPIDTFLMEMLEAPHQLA
How it was run: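 Transfect HepG2 with GAL4-UAS multi-reporter constructs (chimeric NR-Gal4, TRANS format); dose compound 24 h; isolate RNA, RT-PCR, FAM primer extension, HpaI digest; quantify by capillary electrophoresis; positive direction vs DMSO.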

[13] = target: human Thyroid Receptor alpha (THRa1), THRA (gene 7067) (UniProt P10827); assay: ATG_THRa1_TRANS: Attagene TRANS-FACTORIAL HepG2 Assay for human Thyroid Receptor alpha (THRa1) (AID 2283014; active = hit-call score of the fitted dose curve at least 0.9, where 1 is the maximum)
human Thyroid Receptor alpha (THRa1), THRA (gene 7067), sequence (P10827 whole entry, looked up, the tested form may be a part): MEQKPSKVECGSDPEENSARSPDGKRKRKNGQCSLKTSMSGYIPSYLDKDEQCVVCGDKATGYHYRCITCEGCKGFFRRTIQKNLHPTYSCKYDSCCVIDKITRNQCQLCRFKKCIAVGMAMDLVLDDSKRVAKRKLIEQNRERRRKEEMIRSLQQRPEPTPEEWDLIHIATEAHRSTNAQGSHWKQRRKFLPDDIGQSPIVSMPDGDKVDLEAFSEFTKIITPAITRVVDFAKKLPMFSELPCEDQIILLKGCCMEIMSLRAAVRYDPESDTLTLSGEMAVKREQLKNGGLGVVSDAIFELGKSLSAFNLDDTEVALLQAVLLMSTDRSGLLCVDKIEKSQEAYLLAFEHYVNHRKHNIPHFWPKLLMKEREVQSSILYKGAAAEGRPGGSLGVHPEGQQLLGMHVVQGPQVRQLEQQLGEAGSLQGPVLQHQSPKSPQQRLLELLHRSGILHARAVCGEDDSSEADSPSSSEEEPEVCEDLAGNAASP
How it was run: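 Transient HepG2 transfection, NR-Gal4 chimera driving GAL4-UAS reporters; 24 h compound exposure; total RNA, oligo(dT) RT, PCR, fluorescent primer extension, capillary electrophoresis. Upward direction vs DMSO control.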

[14] = ATG_EGR_CIS: Attagene CIS-FACTORIAL HepG2 Assay for human Early Growth Response 1 (EGR1) (AID 2282938); conditions: HepG2 Attagene CIS-FACTORIAL EGR reporter mRNA; actives raise or lower the signal
How it was run: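 Endpoint derived by bidirectional fitting versus DMSO vehicle. Method: cis-promoter reporter units transfected into HepG2, 24 h dosing, RNA isolation, RT-PCR with 6-FAM primer extension and HpaI digestion, then capillary electrophoresis fluorescence detection.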

[15] = ATG_TA_CIS: Attagene CIS-FACTORIAL HepG2 Assay for human TA Basal Promoter (AID 2282964); conditions: HepG2 Attagene CIS-factorial TA basal promoter reporter; actives raise or lower the signal
How it was run: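 Read-out: fluorescent reporter-transcript fragments resolved by capillary electrophoresis after RT-PCR and HpaI digestion. Source: HepG2 cells carrying transiently transfected multi-reporter cis constructs, treated 24 h. Endpoint fitted bidirectionally relative to DMSO.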

[16] = ATG_M_06_TRANS: Attagene TRANS-FACTORIAL HepG2 Assay for M06 Transcription Factor (Internal Marker) (AID 2282983; active = hit-call score of the fitted dose curve at least 0.9, where 1 is the maximum;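 also: reporter transcript level by RT-PCR then capillary electrophoresis fluorescence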); conditions: HepG2 Attagene TRANS M06 internal marker reporter
How it was run: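 After a 24 h chemical treatment of transfected HepG2, RNA underwent DNase I treatment, reverse transcription and reporter-specific PCR; labelled, HpaI-digested products were sized by capillary electrophoresis. Signal increase relative to DMSO defined activity.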

[17] = ATG_BRE_CIS: Attagene CIS-FACTORIAL HepG2 Assay for human Bone Morphogenetic Protein (BMP) Response Element (BRE) (AID 2282933); conditions: HepG2 BMP response element reporter, Attagene transcription factor profiling; actives raise or lower the signal
How it was run: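 Transient MRTU transfection of human HepG2 liver cells; 24 h compound treatment; total RNA isolated, reverse-transcribed, PCR-amplified, 6-FAM labelled, HpaI-cut, capillary electrophoresis. DMSO = negative control/baseline, bidirectional fit.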

[18] = target: Hepatocyte nuclear factor 4-alpha (Homo sapiens) (UniProt P41235); assay: ATG_HNF4a_TRANS: Attagene TRANS-FACTORIAL HepG2 Assay for human Hepatocyte Nuclear Factor 4 alpha (HNF4a) (AID 2282982; active = hit-call score of the fitted dose curve at least 0.9, where 1 is the maximum); conditions: HepG2 HNF4a transactivation reporter, mRNA readout
Hepatocyte nuclear factor 4-alpha (Homo sapiens), sequence (P41235 whole entry, looked up, the tested form may be a part): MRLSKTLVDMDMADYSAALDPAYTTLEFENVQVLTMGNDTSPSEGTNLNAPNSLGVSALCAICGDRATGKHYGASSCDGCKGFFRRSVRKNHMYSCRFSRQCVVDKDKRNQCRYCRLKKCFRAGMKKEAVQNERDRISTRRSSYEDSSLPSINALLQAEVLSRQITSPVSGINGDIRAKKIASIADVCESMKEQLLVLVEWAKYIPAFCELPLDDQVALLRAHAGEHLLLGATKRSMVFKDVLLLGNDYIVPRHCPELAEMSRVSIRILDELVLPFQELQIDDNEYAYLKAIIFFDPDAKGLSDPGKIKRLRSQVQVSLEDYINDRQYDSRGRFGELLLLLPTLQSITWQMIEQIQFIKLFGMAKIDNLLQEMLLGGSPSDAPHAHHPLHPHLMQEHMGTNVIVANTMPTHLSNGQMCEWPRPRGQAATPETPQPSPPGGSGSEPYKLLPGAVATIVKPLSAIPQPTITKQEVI
How it was run: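 Readout is fluorescent reporter-transcript fragments resolved by capillary electrophoresis after RT-PCR from HepG2 cells dosed for 24 h. Cells carried transfected GAL4-UAS reporter constructs measuring exogenous NR-GAL4 chimera activity; DMSO served as baseline.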

[19] = target: human Peroxisome Proliferator-activated Receptor alpha (PPARa), PPARA (gene 5465) (UniProt Q07869); assay: ATG_PPARa_TRANS: Attagene TRANS-FACTORIAL HepG2 Assay for human Peroxisome Proliferator-activated Receptor alpha (PPARa) (AID 2283001; active = hit-call score of the fitted dose curve at least 0.9, where 1 is the maximum)
human Peroxisome Proliferator-activated Receptor alpha (PPARa), PPARA (gene 5465), sequence (Q07869 whole entry, looked up, the tested form may be a part): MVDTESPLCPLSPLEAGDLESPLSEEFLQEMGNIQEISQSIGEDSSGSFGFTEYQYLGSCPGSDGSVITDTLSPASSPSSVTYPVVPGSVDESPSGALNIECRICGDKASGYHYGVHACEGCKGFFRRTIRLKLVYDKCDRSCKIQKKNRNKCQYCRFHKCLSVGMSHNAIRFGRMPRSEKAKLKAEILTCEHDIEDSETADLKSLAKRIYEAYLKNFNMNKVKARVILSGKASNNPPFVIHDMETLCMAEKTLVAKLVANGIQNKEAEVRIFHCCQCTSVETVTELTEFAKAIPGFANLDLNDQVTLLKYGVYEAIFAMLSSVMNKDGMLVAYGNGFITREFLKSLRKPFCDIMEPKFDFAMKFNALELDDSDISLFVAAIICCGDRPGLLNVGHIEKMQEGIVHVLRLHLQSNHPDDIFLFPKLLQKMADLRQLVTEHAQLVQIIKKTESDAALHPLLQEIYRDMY
How it was run: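 Read-out is fluorescence of reporter cDNA fragments resolved by capillary electrophoresis after RT-PCR. Human HepG2 liver cells carried transfected PPARa-Gal4 chimera and GAL4-UAS reporter units, treated 24 h; activity scored as increase over DMSO.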

[20] = target: X-box-binding protein 1 (Homo sapiens) (UniProt P17861); assay: ATG_Xbp1_CIS: Attagene CIS-FACTORIAL HepG2 Assay for human X-box Binding Protein 1 (XBP1) (AID 2282972); conditions: HepG2 XBP1 cis-element reporter, Attagene multiplex; actives raise or lower the signal
X-box-binding protein 1 (Homo sapiens), sequence (P17861 whole entry, looked up): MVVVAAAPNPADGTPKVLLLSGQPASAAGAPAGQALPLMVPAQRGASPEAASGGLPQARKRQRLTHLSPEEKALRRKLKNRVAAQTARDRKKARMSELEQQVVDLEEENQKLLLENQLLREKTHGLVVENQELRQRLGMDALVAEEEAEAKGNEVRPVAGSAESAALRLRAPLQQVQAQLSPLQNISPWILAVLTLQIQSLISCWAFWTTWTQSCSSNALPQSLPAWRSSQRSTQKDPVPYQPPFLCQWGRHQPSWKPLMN
How it was run: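 HepG2 cells transiently transfected with cis-regulated multiple reporter transcription units; endogenous transcription factor activity measured 24 hours after chemical dosing. Reporter mRNA quantified by RT-PCR, 6-FAM primer extension, HpaI digestion and capillary electrophoresis; bidirectional fitting versus DMSO.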

Measured: AC50

Cc1ccnc(N)c1
active: [3] 76.7 µM | [11] 66.8 µM
inactive: [1] | [2] | [4] | [5] | [6] | [7] | [8] | [9] | [10] | [12] | [13]

CC/C=C/CCO
inactive: [1] | [14] | [3] | [4] | [15] | [16] | [9] | [11] | [12] | [13]

CC[N+](CC)(CC(=O)Nc1c(C)cccc1C)Cc1ccccc1
inactive: [17] | [3] | [4] | [6] | [15] | [7] | [18] | [8] | [9] | [11] | [19]

O=C(Oc1ccccc1)c1ccccc1
inactive: [2] | [3] | [5] | [6] | [15] | [7] | [18] | [16] | [9] | [10] | [12] | [13]

C=C(C)C(=O)OCCCCCC
inactive: [2] | [14] | [3] | [4] | [15] | [20] | [18] | [16] | [8] | [10] | [19] | [13]

O=C(O)/C=C\C(=O)O
inactive: [1] | [17] | [14] | [3] | [4] | [5] | [15] | [20] | [7] | [18] | [16] | [8] | [10] | [11] | [13]

O=C(C1CCCCC1)N1CC(=O)N2CCc3ccccc3C2C1 (stereo unspecified)
inactive: [1] | [17] | [2] | [14] | [4] | [5] | [6] | [15] | [16] | [9] | [10] | [19] | [12]
